The source of these data is PubChem BioAssay AID504332 (National Center for Advancing Translational Sciences (NCATS), 2011).

Molecules are shown by their SMILES. Hit rate of the full screen: of about 350,000 compounds, about 31,000 (8.9%) were called active. Inconclusive results (about 15%) are left out. The full list was thinned out, with actives kept by preference. Unmarked numbers belong to inactive results. Calls follow the shape of the dose curve; as a rule, active = well fitted inhibition curve with a large enough effect; inconclusive = small, poorly fitted or top-dose-only effect; inactive = no such curve, though single readings can be large or run the other way.
% is scaled to controls: 0 for no effect and ±100 for the full control effect; potency is read from the fitted curve at half-maximal effect.

Chain of Histone-lysine N-methyltransferase EHMT2 (Homo sapiens) (Q96KQ7 913-1193 limits assumed): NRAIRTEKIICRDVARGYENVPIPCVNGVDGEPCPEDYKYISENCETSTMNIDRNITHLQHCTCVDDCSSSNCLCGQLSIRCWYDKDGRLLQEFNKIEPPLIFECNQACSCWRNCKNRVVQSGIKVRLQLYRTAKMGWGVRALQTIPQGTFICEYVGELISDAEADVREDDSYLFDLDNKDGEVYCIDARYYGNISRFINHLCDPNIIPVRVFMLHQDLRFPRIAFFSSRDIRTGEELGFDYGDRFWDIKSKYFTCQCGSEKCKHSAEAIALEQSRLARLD

This assay has as its target Histone-lysine N-methyltransferase EHMT2 (Homo sapiens) (UniProt Q96KQ7). Kind of assay: qHTS Assay for Inhibitors of Histone Lysine Methyltransferase G9a. Also: nearly all actives have a fitted effect of over 75% in size. The note with it: G9a H3K9 monomethylation, AlphaScreen, 2 h; series mostly up to 59 µM; activity, negative = inhibition: at the top concentration. Put shortly: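 Readings reflect AlphaScreen signal from monomethyl-H3K9 antibody detection. HMT at 20 nM; substrate b-H3K9 500 nM; cofactor SAM 20 uM; 2 h RT reaction; compounds tested as titrations in qHTS with 15 min preincubation.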
`CC(C)C[C@H](NC(=O)C1CC(=O)N(c2ccc3c(c2)OCCO3)C1)C(=O)NC1CCCC1` (some centres not stated): the activity, negative = inhibition is 19% [at 102 µM].

Turning to `Cc1ccc(S(=O)(=O)N2[C@@H](c3cccc(Cl)c3)C(C(=O)O)=CC[C@H]2c2ccc(Cl)c(Cl)c2)cc1`, the activity, negative = inhibition is 13.5% [at 2.33 µM].

As for `CCOC(=O)c1sc(NC(=O)C2CSC3(C)CCC(=O)N23)nc1C` (configuration not stated), the activity, negative = inhibition is 20.6% [at 12.7 µM].

For `Cc1ccc(-n2nc3cc(Cl)c(NC(=O)c4ccco4)cc3n2)cc1`, the “activity, negative = inhibition” value was -40.1%.

Turning to `Cc1ccccc1OCCSc1nc2ccc(NC(=O)c3ccco3)cc2s1`, the “activity, negative = inhibition” value was -0.195%.

As to `O=C(O)CCCn1cc(NC(=O)COc2cccc(Cl)c2)cn1`, the “activity, negative = inhibition” value is 6.71% [at 102 µM].

Regarding `CCOc1cc(-c2nnc(SCC(=O)NC3CCCCC3)nc2-c2ccc(OC)c(OCC)c2)ccc1OC`, the Potency is 8.91 µM (active).

For `COC(=O)c1ccccc1NC(=O)CSc1ccccn1`, the “activity, negative = inhibition” value is 2.13%.

Take `COc1ccc(CCN(Cc2cc3cccc(C)c3[nH]c2=O)C(=O)N2CCCC2)cc1OC`: the “activity, negative = inhibition” value was -36.8% [at 12.7 µM].

As for `CC1CC(C)CN(C/C=C/c2ccccc2[N+](=O)[O-])C1` (configuration not stated), the Potency is 50.1 µM (active).

As for `COc1ccc(C)cc1N(CC(=O)N1CCC(C)CC1)S(=O)(=O)c1ccc(C)cc1`, the “activity, negative = inhibition” value was -37.9%.

As for `COc1ccc(Cl)cc1NC(=O)CN(C)Cc1ccc(OC)c(OC)c1`, the Potency is 4.47 µM (active).

Consider `COc1ccc(OCCn2cc(C(=O)C3CCCCC3)c3ccccc32)cc1`, for which the “activity, negative = inhibition” value is 29.3%.

Take `O=C(Nc1ccc2nc(SCCOc3ccccc3Cl)sc2c1)c1ccco1`: the “activity, negative = inhibition” value is -31.5%.

Consider `CCOC(=O)c1ccc(NC(=O)C2CC(=O)NC(=Nc3ccc(C)c(C)c3)S2)cc1` (configuration not stated), for which the “activity, negative = inhibition” value was -67.7%.

With `S=c1[nH]nc(-c2cccnc2)n1/N=C/C(Cl)=C\c1ccccc1`, the Potency was 0.891 µM (active).

For `Cc1cc(C(=O)OCC(=O)Nc2ccccc2Cl)c(C)o1`, the “activity, negative = inhibition” value was -9.85% [at 12.7 µM].

As to `C#CCOCCOCCOCCNc1nc(N2CCN(C(=O)[C@H](C(C)C)n3cc(CCO)nn3)CC2)nc(N2CCN(C(=O)[C@H](C(C)C)n3cc(CCO)nn3)CC2)n1`, the Potency was 44.7 µM (active).

Regarding `O=C(CSc1cn(CC(=O)N2CCOCC2)c2ccccc12)Nc1ccccc1`, the “activity, negative = inhibition” value was 2.17%.

`COc1ccc(OCC(=O)N2CCOCC2)cc1`: the activity, negative = inhibition was 6.34% [at 12.7 µM].

On to `Cc1ccc2nc(NC(=O)c3nc(SCc4ccccc4F)ncc3Cl)sc2c1`, for which the “activity, negative = inhibition” value is 9.95%.

Regarding `O=C(Cc1ccc(S(=O)(=O)N2CCOCC2)s1)NCCOc1ccccc1F`, the “activity, negative = inhibition” value was -25.9% [at 12.7 µM].

For the compound `Cc1cccc(N2CCN(C(=O)c3oc(=O)c4ccccc4c3-c3ccccc3)CC2)c1C`, the “activity, negative = inhibition” value was -10.9%.

`O=C(NNC(=S)Nc1ccccc1)c1cccc(S(=O)(=O)N2CCOCC2)c1`: the Potency was 31.6 µM (active).

Consider `O=c1c2cccnc2n(Cc2cccc(F)c2)c(=O)n1Cc1ccccc1Cl`, for which the “activity, negative = inhibition” value is 43.8%.

Turning to `O=S(=O)(ON(c1ccccc1)S(=O)(=O)c1ccccc1)c1ccccc1`, the “activity, negative = inhibition” value is -7.16%.

`O=C(CCc1nc(-c2ccccc2)no1)Nc1cccc(C(=O)NC2CC2)c1`: the activity, negative = inhibition was -5.9% [at 12.7 µM].

Regarding `COc1cc(NS(=O)(=O)c2cccs2)cc(OC)c1`, the “activity, negative = inhibition” value was 14.3%.

With `O=S(=O)(NCC(c1ccccc1)N1CCc2ccccc21)c1ccccc1` (configuration not stated), the Potency is 15.8 µM (active).

As for `O=C(Cn1ncc2c3ccccc3n(Cc3ccccc3)c2c1=O)NC1CCCCCC1`, the “activity, negative = inhibition” value was -31.1%.

With `Cc1ccc(CC2C(=O)N(c3ccc(F)cc3)C(=O)C2C)cc1` (configuration not stated), the “activity, negative = inhibition” value is 2.4% [at 0.501 µM].

In the case of `CCC(C(=O)OC)n1cnc2scc(-c3ccc(C)cc3)c2c1=O` (configuration not stated), the “activity, negative = inhibition” value was 11.4% [at 102 µM].

Consider `COc1cccc(-c2cc(C(=O)Nc3ccc(C)cc3)[nH]n2)c1`, for which the “activity, negative = inhibition” value was -1.27%.

As to `Cc1cc(/C=C2/SC(=O)N(CC(=O)OC(C)C)C2=O)c(C)n1C`, the activity, negative = inhibition is 19.4% [at 12.7 µM].

As to `COc1ccccc1-c1nnc(NC(=O)c2cccc(N3C(=O)CCC3=O)c2)o1`, the Potency was 1.41 µM (active).

In the case of `CC(=O)Nc1ccc(S(=O)(=O)N2CCn3cccc3C2C)cc1` (configuration not stated), the activity, negative = inhibition was -104% [at 12.7 µM].

Consider `O=C(NC1CC(=O)N(c2ccc(Cl)cc2)C1)C1CCCC1` (configuration not stated), for which the “activity, negative = inhibition” value was 12%.

Take `CCn1c(NC(=O)c2ccccc2)c(-c2cccs2)c(=O)c2ccccc21`: the “activity, negative = inhibition” value is -9.9% [at 102 µM].

`Cc1ccc(-c2nn(CCC(=O)Nc3ccc(OC(F)(F)F)cc3)c(=O)c3ccccc23)cc1`: the “activity, negative = inhibition” value was 1.21%.

On to `CCCC(=O)N=c1sc2cccc(F)c2n1C`, for which the Potency was 44.7 µM (active).

As to `CC1(C)CC(=O)C=C(c2cccc3c2Oc2ccccc2S3)C1`, the “activity, negative = inhibition” value is -4.23% [at 0.501 µM].

Regarding `Cc1cc(NC(=O)CSc2ncc(C(=O)Nc3ccc(Cl)cc3)c(=O)n2C)no1`, the “activity, negative = inhibition” value was 2.93%.

As for `Cc1ccc(C)c2[nH]c(=O)c(CN(Cc3cccnc3)C(=S)NCc3ccco3)cc12`, the Potency is 50.1 µM (active).

As to `Cc1nn(CC(=O)NCCc2ccccc2)c(=O)c2c1sc1ccccc12`, the “activity, negative = inhibition” value is -28.2%.

Regarding `Cc1c(C(=O)NCC(c2ccco2)N2CCCC2)oc2ccc(Cl)cc12` (configuration not stated), the “activity, negative = inhibition” value is 0.391%.

In the case of `Cc1c(Cl)cccc1NC(=O)C1CCCN(c2ncnc3onc(C)c23)C1` (configuration not stated), the “activity, negative = inhibition” value was -4.63%.

As for `Brc1ccccc1CN1CCC(Cc2ccccc2)CC1`, the Potency was 44.7 µM (active).
